Among the data in PubChem BioAssay (EPA / NIEHS) are outcome and AC50 values, retold here.

Active and inactive are the calls of the source. How the source made its calls: active means hit-call score of the fitted dose curve at least 0.9, where 1 is the maximum; inactive means score below 0.9.

The first experiment is described as follows: ATG_M_32_CIS: Attagene CIS-FACTORIAL HepG2 Assay for M32 Transcription Factor (Internal Marker) (AID 2282949).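 Further: background control marker of the multiplexed CIS panel rather than a real target.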 The note with it: HepG2 Attagene cis-factorial M32 reporter, mRNA; actives raise or lower the signal. The procedure, abridged:
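Using DMSO as baseline, bidirectional curve fits were applied to reporter mRNA signals. These came from transiently transfected HepG2 cells exposed for 24 h, with RNA analysed by RT-PCR, FAM primer extension, HpaI digestion and CE.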
Take `CCCC(O)C(O)CO` (stereo not given): the outcome was inactive.
Still for that read-out and setting: in the case of `NCCNc1cccc2ccccc12` it was “inactive”; in that of `CC(C)=CCCC(C)CC(=O)O` (stereo not given), “inactive”.
On the same count and under the same terms, in the case of `Cc1c(OCC(F)(F)F)ccnc1CS(=O)c1nc2ccccc2[nH]1` (stereo not given) it was “inactive”; in that of `Nc1ccc(NCCO)c([N+](=O)[O-])c1`, “inactive”; in that of `CCOC(=O)c1ccc(N)cc1`, “inactive”.
Consider `Oc1ccc2cc(SSc3ccc4cc(O)ccc4c3)ccc2c1`, for which the molecule was called inactive.
On the same count and under the same terms, in the case of `CC1=CC[C@@]23C[C@@H]1C(C)(C)[C@@H]2CC[C@H]3C` it was “inactive”; in that of `CC(=O)NCCO`, “inactive”; in that of `CC(C)(N=C=O)c1cccc(C(C)(C)N=C=O)c1`, “inactive”.
Still for that read-out and setting: then `COC(=O)c1ccc(C)cc1C1=NC(C)(C(C)C)C(=O)N1` (stereo not given) (tested in a mixture with another compound), with “inactive”; and `CN1C(=O)c2ccccc2C1=O`, with “inactive”; and `CN(c1nccc(=O)[nH]1)C1CCN(c2nc3ccccc3n2Cc2ccc(F)cc2)CC1`, with “inactive”.
`C[C@H](CCC(=O)NCC(=O)O)[C@H]1CC[C@H]2[C@@H]3[C@H](O)C[C@@H]4C[C@H](O)CC[C@]4(C)[C@H]3C[C@H](O)[C@]12C`: the molecule was classed as inactive.
What is called AC50 is the concentration at which the activity in the assay is half-maximal. As for `CN1CCOCC1`, the AC50 is 100 µM (active).
As for `CC/C=C\CC/C=C/CO`, the call was inactive.
Same read-out and setting: then `CCCC(=O)c1ccccc1`, with “inactive”.
Still for that read-out and setting: in the case of `CCCCCCC(=O)c1ccccc1` it was “inactive”; in that of `O=C1OC(=O)c2c(Cl)c(Cl)c(Cl)c(Cl)c21`, “inactive”.
The same measure, in the same setting: then `C=CCOC(=O)CCCCCC`, with “inactive”; and `CCO/C=C1\N=C(c2ccccc2)OC1=O`, with “inactive”; and `COc1ccc(CCO)cc1`, with “inactive”.
`C#CC(C)N(C)C(=O)Nc1ccc(Cl)cc1` (stereo not given): the result was inactive.
Still for that read-out and setting: then `O=C(Nc1ccc2c(O)c(N=Nc3ccc(N=Nc4ccc(S(=O)(=O)O)cc4)cc3)c(S(=O)(=O)O)cc2c1)c1ccccc1`, with “inactive”; and `C=C(C)C(=O)OCCOCCOCCOC(=O)C(=C)C`, with “inactive”.

The next experiment is described as follows: ATG_M_06_CIS: Attagene CIS-FACTORIAL HepG2 Assay for M06 Transcription Factor (Internal Marker) (AID 2282950). To be noted: HepG2 Attagene CIS-FACTORIAL M06 internal marker reporter; actives raise or lower the signal. Put shortly: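 HepG2 cells transiently transfected with cis-regulated multiple reporter transcription units were exposed to chemical for 24 h; reporter mRNA was quantified by RT-PCR, 6-FAM primer labelling, HpaI digestion and capillary electrophoresis, fitted bidirectionally against DMSO.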
With `CCCC(O)C(O)CO` (stereo not given), the molecule was called inactive.
As to `COCCc1ccc(OCC(O)CNC(C)C)cc1` (stereo not given), the molecule was called inactive.
Still for that read-out and setting: in the case of `C=C(C#N)C(=O)OCC` it was “inactive”.
On the same count and under the same terms, then `Cc1c(OCC(F)(F)F)ccnc1CS(=O)c1nc2ccccc2[nH]1` (stereo not given), with “inactive”; and `CCOC(=O)c1ccc(N)cc1`, with “inactive”.
On the same count and under the same terms, then `Oc1ccc2cc(SSc3ccc4cc(O)ccc4c3)ccc2c1`, with “inactive”; and `CC1=CC[C@@]23C[C@@H]1C(C)(C)[C@@H]2CC[C@H]3C`, with “inactive”.
As for `C=C(C)CNCC`, the call was inactive.
On the same count and under the same terms, in the case of `CC(=O)NCCO` it was “inactive”; in that of `OCCCCC(O)CO` (stereo not given), “inactive”.
Still for that read-out and setting: in the case of `CCCCCCCCCCCC(=O)OC[C@@H](O)[C@H]1OC[C@H](O)[C@H]1O` it was “inactive”; in that of `CN(c1nccc(=O)[nH]1)C1CCN(c2nc3ccccc3n2Cc2ccc(F)cc2)CC1`, “inactive”.
Still for that read-out and setting: in the case of `CCCCCC(C)=O` it was “inactive”.
Take `C[C@H](CCC(=O)NCC(=O)O)[C@H]1CC[C@H]2[C@@H]3[C@H](O)C[C@@H]4C[C@H](O)CC[C@]4(C)[C@H]3C[C@H](O)[C@]12C`: the result was inactive.
Same read-out and setting: in the case of `CC(C=O)Cc1ccc(C(C)(C)C)cc1` (stereo not given) it was “inactive”; in that of `CN1CCOCC1`, “inactive”; in that of `c1ccc(CN(Cc2ccccc2)Cc2ccccc2)cc1`, “inactive”.
On the same count and under the same terms, in the case of `CC/C=C\CC/C=C/CO` it was “inactive”; in that of `CCCC(=O)c1ccccc1`, “inactive”.
The same measure, in the same setting: in the case of `CCCCCCC(=O)c1ccccc1` it was “inactive”.
Take `O=C1OC(=O)c2c(Cl)c(Cl)c(Cl)c(Cl)c21`: the call was inactive.
On the same count and under the same terms, in the case of `CCCCSCCCC` it was “inactive”; in that of `C=C(CC(=O)O)C(=O)O`, “inactive”; in that of `OC[C@H]1O[C@@H]2O[C@H]3[C@H](O)[C@@H](O)[C@@H](O[C@H]4[C@H](O)[C@@H](O)[C@@H](O[C@H]5[C@H](O)[C@@H](O)[C@@H](O[C@H]6[C@H](O)[C@@H](O)[C@@H](O[C@H]7[C@H](O)[C@@H](O)[C@@H](O[C@H]8[C@H](O)[C@@H](O)[C@@H](O[C@H]9[C@H](O)[C@@H](O)[C@@H](O[C@H]1[C@H](O)[C@H]2O)O[C@@H]9CO)O[C@@H]8CO)O[C@@H]7CO)O[C@@H]6CO)O[C@@H]5CO)O[C@@H]4CO)O[C@@H]3CO`, “inactive”.
Same read-out and setting: in the case of `CCO/C=C1\N=C(c2ccccc2)OC1=O` it was “inactive”; in that of `COc1ccc(CCO)cc1`, “inactive”; in that of `C#CC(C)N(C)C(=O)Nc1ccc(Cl)cc1` (stereo not given), “inactive”.
On the same count and under the same terms, in the case of `FC(F)(F)COCC(F)(F)F` it was “inactive”; in that of `O=C(Nc1ccc2c(O)c(N=Nc3ccc(N=Nc4ccc(S(=O)(=O)O)cc4)cc3)c(S(=O)(=O)O)cc2c1)c1ccccc1`, “inactive”.
For `[Cl][Au]([Cl])[Cl]`, the call was inactive.
